Results filed as inconclusive are left out. The source made the active and inactive calls. Calls follow the shape of the dose curve; as a rule, active = well fitted activation curve with a large enough effect; inconclusive = small, poorly fitted or top-dose-only effect; inactive = no such curve, though single readings can be large or run the other way.
Molecular target: Relaxin receptor 1 (Homo sapiens) (UniProt Q9HBX9)
Test: qHTS Assay for Agonists of the Relaxin Receptor RXFP1: RXFP1 Hit Validation; also: nearly all actives have a fitted effect of over 65% in size;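 as to activation: cAMP rise lowers the TR-FRET signal in lysed cells with PDE4 inhibitor present; 0% = buffer-only basal and 100% = 29 nM porcine relaxin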
Conditions: HEK293T-RXFP1 cAMP TR-FRET, 30 min; series mostly up to 115 µM; activation: at the top concentration
Potency is read from the fitted curve at half-maximal effect.

Relaxin receptor 1 (Homo sapiens), sequence (Q9HBX9 whole entry, looked up): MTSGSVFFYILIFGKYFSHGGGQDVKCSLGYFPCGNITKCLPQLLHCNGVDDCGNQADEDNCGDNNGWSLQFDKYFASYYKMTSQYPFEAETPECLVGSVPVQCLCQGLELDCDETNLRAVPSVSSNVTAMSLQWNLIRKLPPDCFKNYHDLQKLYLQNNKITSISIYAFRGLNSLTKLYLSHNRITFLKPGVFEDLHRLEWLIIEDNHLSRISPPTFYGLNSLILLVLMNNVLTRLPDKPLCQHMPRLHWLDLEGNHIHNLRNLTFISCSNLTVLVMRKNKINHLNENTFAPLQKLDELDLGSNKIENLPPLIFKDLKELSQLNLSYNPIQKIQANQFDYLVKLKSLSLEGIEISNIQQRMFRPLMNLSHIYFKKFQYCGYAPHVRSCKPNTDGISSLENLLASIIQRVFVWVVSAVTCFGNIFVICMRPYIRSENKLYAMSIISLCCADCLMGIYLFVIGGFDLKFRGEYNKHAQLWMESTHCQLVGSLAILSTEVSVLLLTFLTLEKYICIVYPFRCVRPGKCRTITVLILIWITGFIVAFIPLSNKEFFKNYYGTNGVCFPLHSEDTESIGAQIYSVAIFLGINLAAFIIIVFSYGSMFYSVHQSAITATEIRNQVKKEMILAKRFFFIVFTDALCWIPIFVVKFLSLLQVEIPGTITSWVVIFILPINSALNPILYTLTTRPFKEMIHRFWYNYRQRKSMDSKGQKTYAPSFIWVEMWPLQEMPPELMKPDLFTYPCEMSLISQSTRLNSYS

activation, inactive:
CC1CCCCN1C(=O)c1ccccc1NC(=O)c1ccco1 (stereo unspecified) -6.44% [at 125 µM]
Cc1ccc(CN(C)C(=O)c2ccc3c(c2)NC(=O)CS3)o1 -29.9%
N#C/C(=C\c1c(N2CCC(C(N)=O)CC2)nc2ccccn2c1=O)C(=O)NC1CCCCC1 24.3%
N#C/C(=C/c1ccc(OCc2ccccc2)cc1)C(=O)NC1CCCCC1 12.2% [at 45 µM]
Cn1c2c(c(=O)n3ncnc13)CCCC2 29.5%
O=C1CN(c2nc3ccccc3n3cnnc23)CC(=O)N1CCc1ccccc1 13.4% [at 45 µM]
O=C(Nc1ccccc1C(=O)Nc1ccccc1)c1ccco1 -9.11% [at 125 µM]
Cc1cccn2c(=O)c3cc(C(=O)NCCN4CCOCC4)c(=N)n(CCCN4CCOCC4)c3nc12 20.9%
CN(C)c1ccc(C(=S)N2CCN(S(=O)(=O)c3ccccc3)CC2)cc1 0.765%
CCn1c(=O)c2sccc2n2c(CCCC(=O)NCc3cccnc3)nnc12 28.5%
Cc1nn(CC(=O)NCCN2CCOCC2)c(=O)c2cc3sccc3n12 18.1%
O=C(Nc1ccccc1C(=O)N1CCOCC1)c1ccco1 3.67% [at 125 µM]
Cc1cccc(C(=O)Nc2ccccc2C(=O)NCc2ccco2)c1 9.91% [at 125 µM]
CCN(CC)CCCCCC(=O)Nc1ccccc1C(=O)Nc1ccccc1 -3.6% [at 125 µM]
CC(=O)Nc1c2c3c(cccc3n(C)c1=O)C(=O)c1ccccc1-2 24.1% [at 45 µM]
O=C(O)c1ccc(CN2C(=O)c3ccc(C(=O)O)cc3C2=O)cc1 0.0336%
CC(=O)C1C(c2ccccc2)c2c(noc2C)CC1(C)O (stereo unspecified) -2.95%
Cc1cc(C)c(C(=O)CSc2n[nH]c(=O)n2C2CC2)cc1C -3.14%
COc1ccccc1NC(=O)c1sc2nc3n(c(=O)c2c1C)CCC3 7.23% [at 45 µM]
O=C(Nc1ccccc1C(=O)O)c1ccc(NC(=O)C2CC2)cc1 -5.11% [at 45 µM]
O=C(Nc1ccccc1C(=O)Nc1ccc(F)cc1)c1ccco1 -0.753% [at 125 µM]
Cc1ccc(-c2ccc3nnc(SCC(=O)NCC4CCCO4)n3n2)cc1 (stereo unspecified) -24.9%
CC(NC(=O)c1ccccc1NC(=O)c1ccco1)C(=O)O (stereo unspecified) 5.27% [at 125 µM]
CCC(=O)Nc1ccc(-n2nnnc2SCC(=O)NNC(=O)c2ccco2)cc1 -4.13%
CC(=O)CCCCn1c(=O)c2c(ncn2C)n(C)c1=O 27.5%

Potency, active:
CCc1cc2c(=O)nc3n(c2s1)Cc1ccccc1/C3=C(/O)c1cccc([N+](=O)[O-])c1 5.3 µM
CC1(C)Cc2nc3sc4c(SCC(=O)NC(c5ccccc5)c5ccccc5)ncnc4c3cc2CO1 4.88 µM
O=C(Nc1cccc(C(F)(F)F)c1)c1ccccc1NC(=O)C1CCCCC1 11.9 µM
COc1ccc(Cl)cc1-c1n[nH]c(=S)o1 6.15 µM
COC(=O)Cn1cnc2c(C#N)c3n(c2c1=O)CCCCC3 13.8 µM
CCN(CC)S(=O)(=O)c1cccc(N=Nc2c(O)c3ccccc3oc2=O)c1 21.9 µM
CC1(C)Cc2c(sc3c2c2ncnn2c2nnc(SCC(=O)NCc4ccco4)n32)CO1 6.16 µM
O=C(OCc1nc2ccsc2c(=O)[nH]1)c1cccc(S(=O)(=O)N2CCOCC2)c1 34.6 µM
O=[N+]([O-])c1cc2c(c(CSc3nnc4ccccn34)c1)OCOC2 30.9 µM
CCC1(C)Cc2c(sc3c2c2ncnn2c2nnc(SCC(=O)NCc4ccco4)n32)CO1 (stereo unspecified) 12.3 µM
Cc1cc(Br)c2nc3c(c(C(=O)O)c2c1)CCCCC3 1.94 µM
